Screening results from PubChem.
Many of the other results were omitted from the sample, so hits are more common in it than they were.
D1 allo mod = D1 dopamine receptor (human) allosteric modulation. HEK293 D1, CRE-luciferase, dopamine EC30 potentiation; actives deviate in either direction. AID 641. B-score at 10 µM. hit rate 5.9% among 58,000;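 active means luminescence count or its row- and column-corrected plate score outside the 99.7% band of the plate's sample wells, on either side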
Target sequence (P21728 whole entry, looked up): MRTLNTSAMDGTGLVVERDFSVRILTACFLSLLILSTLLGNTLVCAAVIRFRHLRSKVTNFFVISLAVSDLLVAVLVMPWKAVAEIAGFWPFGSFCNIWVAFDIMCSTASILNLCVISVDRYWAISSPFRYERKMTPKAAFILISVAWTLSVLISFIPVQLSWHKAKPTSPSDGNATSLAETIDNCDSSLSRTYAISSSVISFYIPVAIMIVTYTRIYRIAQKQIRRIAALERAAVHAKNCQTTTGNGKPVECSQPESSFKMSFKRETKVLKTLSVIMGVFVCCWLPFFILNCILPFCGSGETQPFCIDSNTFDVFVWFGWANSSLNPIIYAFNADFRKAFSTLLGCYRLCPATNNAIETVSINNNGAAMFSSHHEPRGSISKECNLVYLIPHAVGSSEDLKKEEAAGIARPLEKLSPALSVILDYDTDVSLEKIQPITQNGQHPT
EphB4 antag = blocks human EphB4 binding to ephrin-B2 | P54760 | EphB4 LBD / TNYL-RAW-Alexa532 peptide, fluorescence polarization | inhibition, % at 7 µM | hit rate 0.15% among 97,000 | AID 720;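 active means inhibition above the screen-wide mean inhibition plus 3 SD, cut at about 15% in these data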;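 further: 0% = DMSO wells and 100% = excess unlabeled TNYL-RAW peptide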
hDAT+cocaine = human DAT dopamine uptake with cocaine, either direction; Q01959; LLC-PK1 hDAT cells, [14C]-dopamine uptake with cocaine IC80; actives deviate in either direction; B-score at 10 µM; hit rate 1.3% among 110,000;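 active means Z score or B-score, a plate-position-corrected score, falls beyond the plate's 99.7% confidence bounds, in either direction; inactive means both scores lie inside the 99.7% bounds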;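 further: scored against the spread of the other compound wells on the same plate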
* = called active by the depositor; / = no result given.

SMILES | D1 allo mod | EphB4 antag | hDAT+cocaine
COCCOC(=O)c1c(C)nc(SCC(=O)Nc2ccc(C)cc2)c(C#N)c1-c1ccco1 | / | / | 0.113
CCOC(=O)C(Sc1ncnc2c1sc1nc(N3CCOCC3)c3c(c12)CCCC3)c1ccccc1 (centres undefined) | / | -8.5 | 1.46
O=C1COc2ccc(-c3csc(=Nc4ccc(OC(F)F)cc4)n3CC3CCCO3)cc2N1 (centres undefined) | / | 1.4 | 1.19
Cc1cccc(C)c1Nc1nc2ccccc2o1 | 0.723 | / | 0.0744
Cc1sc2ncnc(NCC3CCCO3)c2c1C (centres undefined) | / | -4.6 | -0.326
COc1cc2cc3c(N)c(C(=O)Nc4sc(C)c(C)c4C#N)sc3nc2cc1OC | / | -7.4 | 0.244
N#Cc1ccc(C23CC4(C2)[C@H](CN(CC2CCCCC2)[C@@H]4c2ccccc2)C3c2ccc(Cl)nc2)cc1 (some centres undefined) | / | / | -0.196
CCOC(=O)c1cc(=O)n2nc(-c3ccc(C)cc3)nc2s1 | -1.13 | 2.7 | -8.44*
COc1cccc(N2CCN(c3ncnc4c3[nH]c3ccccc34)CC2C)c1 (centres undefined) | / | / | -0.841
O=c1c(C(c2ccccc2)c2c(O)sc3ccccc3c2=O)c(O)sc2ccccc12 | / | -0.4 | /
CO/N=C(/CS(=O)(=O)c1ccc(C)cc1)c1ccc(OC)cc1 | / | 5.3 | -0.726
COc1ccc(C2=NOC(C)(c3nnc(-c4ccncc4)o3)C2)cc1 (centres undefined) | / | / | -0.318
Cc1nn(C(=O)c2ccc3c(c2)OCO3)c(N)c1-c1ccccc1 | -5.71* | -1.2 | 0.263
COc1ccc(C2C(C(=O)N3CCN(c4ccccn4)CC3)CC(=O)N2c2ccc(OC)cc2)cc1 (centres undefined) | -3.08* | 12.6 | 0.0802
CCC(C)(C(=O)Nc1ccc2c(c1)OCCO2)N(C(C)=O)c1ccc(C(N)=O)cc1 (centres undefined) | -0.134 | -4.8 | -2.84*
Cc1ccc(-c2csc3ncnc(N4CCN(C(=O)c5ccccc5)CC4)c23)cc1 | / | 2.9 | 2.18
Cc1nn(CCCC(=O)N2CCc3ccccc3C2)c(=O)c2cc3sccc3n12 | 0.0706 | 4.0 | /
CCOC(=O)[C@@H]1[C@H]2COc3ccc(Br)cc3[C@@H]2N2C(=O)N(c3cccc(F)c3)C(=O)[C@]12C | / | / | 0.0309
Cc1ccc2nc(NCc3ccco3)c(C=NCc3ccco3)c(=O)n2c1 | 0.0973 | -5.8 | -0.0579
Cc1cc(NC(=O)C(C)C)ncc1NC(=O)c1cccc(F)c1 | 0.145 | -1.5 | 0.971
Cc1ccccc1NC(=S)NC(NC(=O)c1ccccc1C)C(Cl)(Cl)Cl (centres undefined) | / | 6.1 | -1.61
CSc1cccc(-n2c(C)cc(C(N)=O)c2C)c1 | -0.0169 | 15.5* | 0.0132
COc1ccc(NC(C#N)c2ccc(OC)cc2)cc1 (centres undefined) | / | 3.0 | -1.31
Cc1ccc(Nc2c([N+](=O)[O-])c(=O)n(C)c3ccccc23)cc1C | / | -11.8 | -0.0269
CC(O)[C@H]1CNC(=O)C(=O)N1CC1(c2ccccc2)CC1 (some centres undefined) | / | / | 1.19
SMILES | D1 allo mod | EphB4 antag | hDAT+cocaine
CC(=O)Nc1ccc(-c2cc(-c3ccc(NC(C)=O)cc3)nc(-c3ccccc3)n2)cc1 | / | 3.9 | -1.58
O=C(NCC1CCCO1)c1csc2c1CCCCC2 (centres undefined) | -3.31* | -4.1 | -0.269
Cc1cccc(NC(=O)c2nc[nH]c2C(=O)N[C@@H](CC(C)C)C(=O)OC(C)(C)C)c1 | / | / | 2.75*
c1ccc(Cn2nnc(CNc3ccccc3)c2-c2c(CNc3ccccc3)nnn2Cc2ccccc2)cc1 | / | / | -0.0725
CCCCCc1ccc(CC(=O)Nn2c(C)nc3ccccc3c2=O)cc1 | / | -1.6 | 0.497
CC[C@@H](C)C(NC(=O)OC(C)(C)C)c1cn([C@@H](Cc2ccc(O)cc2)C(=O)N2CCN(C(=O)OC(C)(C)C)CC2)nn1 (some centres undefined) | / | / | 1.96*
CCCCn1c(=O)[nH]c(=O)c2c1nc(CN1C(=O)c3ccccc3S1(=O)=O)n2CCC | 9.82* | 2.8 | 1.88
O=C(NCc1ccccc1)c1nc2c(nnn2Cc2cccc(Cl)c2)c(=O)[nH]1 | / | 6.9 | -0.125
CCOC(=O)CSc1nnc2n(Cc3ccccc3)c(=O)c3c4c(sc3n12)CCC4 | / | 6.4 | -1.48*
CC(=O)Nc1ccc(OCC=C(Cl)Cl)cc1 | -0.772 | 16.2* | 0.418
CCOc1ccc(N2C(=O)C(c3ccccc3)=C(c3nc4ccccc4s3)C2NC(C)=O)cc1 (centres undefined) | / | -4.8 | -0.442
Cc1ccc(-c2csc3nnc(SCC(=O)NCc4ccc5c(c4)OCO5)n23)cc1 | 19.3* | -3.3 | 0.00737
Cc1ccc(-n2c(C)nn(-c3ncc(C(F)(F)F)cc3Cl)c2=O)cc1 | / | 4.5 | 0.643
Cc1nn(-c2ccc(F)cc2F)c2c1-c1nc(N3CCCC3)ncc1CC2 | -5.94* | -3.7 | -1.74
CCOC(=O)c1sc(=S)n(C)c1N | 4.53* | 1.6 | 0.0272
CCCn1c2ccccc2c2nnc(SCC(=O)Nc3nnc(CC(=O)OCC)s3)nc21 | / | -7.2 | /
Cc1cccc(C)c1NC1=NC2(CCCCC2)N=C(N)N1 | 1.15 | -1.4 | 0.00228
CC(C)CCN1C(=O)c2ccccc2C1C(=O)NCc1cccnc1 (centres undefined) | / | 1.4 | -0.563
COc1ccc2oc(=O)c(C(=O)N3CCN(c4ccccc4)CC3)cc2c1 | -0.712 | 1.7 | 3.42*
Cc1ccc(-c2cnc(NC(=O)c3cccc(Br)c3)s2)c(C)c1 | / | 1.4 | 0.988
O=S1(=O)C=C(SCc2ccc(Cl)c(Cl)c2)Nc2ccccc21 | / | -0.7 | 0.339
